DUSP3 inh – DUSP3 (human) phosphatase inhibition; P51452; recombinant VHR phosphatase, pNPP absorbance; inhibition, % at 13.3 µM; 0.52% of 290,000 active; AID 1654; in the data active = inhibition above about 50%
Target sequence (P51452 whole entry, looked up): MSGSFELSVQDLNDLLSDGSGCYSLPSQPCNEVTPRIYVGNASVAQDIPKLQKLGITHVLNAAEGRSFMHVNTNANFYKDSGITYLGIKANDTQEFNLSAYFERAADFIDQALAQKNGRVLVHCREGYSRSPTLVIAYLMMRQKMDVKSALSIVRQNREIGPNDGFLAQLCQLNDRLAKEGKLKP
FadD28 FP inh – M. tuberculosis FadD28 bisubstrate binding inhibition; 0.22% of 360,000 active; AID 588549; inhibition, % at 12.5 µM; FadD28 bisubstrate probe binding, fluorescence polarization; in the data active = inhibition above about 8.5%, passing the limit was not always enough
Mtb BioA inh – blocks M. tuberculosis BioA enzyme activity | 0.096% of 360,000 active | inhibition, % at 9.99 µM | AID 602481 | purified M. tuberculosis BioA enzyme, plate reader; in the data active = inhibition above about 40%
Mtb hypoxia rep – reduces hypoxia-regulated biosensor signal in M. tuberculosis; M. tuberculosis hypoxia-regulated fluorescent reporter, fluorescence; fluorescence inhibition, % (concentration not given with the values); 0.1% of 300,000 active; AID 1159583; in the data active = fluorescence inhibition mostly above about 23%, no sharp cut-off; inactive = mostly below about 17%
3CLpro inhibitor – SARS-CoV 3CLpro protease inhibition; P0C6X7; recombinant SARS-CoV 3CLpro, quenched FRET peptide cleavage; inhibition, % at 6 µM; 0.14% of 290,000 active; in the data active = inhibition above about 12%
Numbers stand for hits; ! = a repeat was not active. Hits are enriched below; roughly 0.7% of the tested compounds scored in any of these assays.

Screening O=C(NN=Cc1ccc2cccc(OCc3ccccc3)c2n1)c1ccc(Cl)cc1 returned Mtb hypoxia rep inactive.
`O=C(C1=CC(c2ccc3c(c2)OCO3)CC(OCCCCO)O1)N1CCOCC1` (centres undefined) gave Mtb hypoxia rep inactive.
Screening O=C(O)CC1SC(=NN=Cc2ccccc2O)N(c2ccc(O)cc2)C1=O (centres undefined) returned Mtb hypoxia rep inactive.
Screening CSc1ccc(C(=O)C2CCCN(C(=O)Cn3cnnn3)C2)cc1 (centres undefined) returned DUSP3 inh inactive, FadD28 FP inh inactive, Mtb BioA inh inactive, Mtb hypoxia rep inactive and 3CLpro inhibitor inactive.
`CCN1CC2C3C(=O)N(C)C(=O)C3[C@](CC)(C1=O)N2C(=O)c1ccc(Cl)cc1` (some centres undefined) gave Mtb hypoxia rep inactive.
COc1cccc(NN=C(C#N)S(=O)(=O)C(C)(C)C)c1 was read as Mtb hypoxia rep inactive.
Screening Cc1ccc(N2C(=O)C3C4C=CC(CC4)C3C2=O)c([N+](=O)[O-])c1 (centres undefined) returned DUSP3 inh 55, FadD28 FP inh inactive, Mtb BioA inh inactive, Mtb hypoxia rep inactive and 3CLpro inhibitor inactive.
`CCOC(=O)Cc1csc(NC(=S)NC(=O)c2ccccc2C)n1` gave DUSP3 inh 53, FadD28 FP inh inactive, Mtb BioA inh inactive, Mtb hypoxia rep inactive and 3CLpro inhibitor inactive.
Screening N#C/C(=C/c1ccco1)C(N)=S returned DUSP3 inh inactive, FadD28 FP inh 14.8, Mtb hypoxia rep inactive and 3CLpro inhibitor inactive.
`Cc1ccc(S(=O)(=O)c2nc(S(C)(=O)=O)sc2N2CCN(C)CC2)cc1` gave DUSP3 inh 56, FadD28 FP inh inactive, Mtb BioA inh inactive, Mtb hypoxia rep inactive and 3CLpro inhibitor inactive.
CCN1CCN(Cc2ccc(NC(=O)c3ccc(C)c(NC(=O)C(=O)c4c[nH]c5ccccc45)c3)cc2C(F)(F)F)CC1 was read as DUSP3 inh inactive, FadD28 FP inh 55!, Mtb BioA inh inactive, Mtb hypoxia rep inactive and 3CLpro inhibitor inactive.
Screening CC(NC(=O)c1ccc(F)cc1)c1ccccc1 (centres undefined) returned DUSP3 inh inactive, FadD28 FP inh inactive, Mtb hypoxia rep 55.8 and 3CLpro inhibitor inactive.
`OC(CNCC1CCCCC1)COc1ccccc1` (centres undefined) gave DUSP3 inh 51.1, FadD28 FP inh inactive, Mtb BioA inh inactive, Mtb hypoxia rep inactive and 3CLpro inhibitor inactive.
`CN1CCN(C(=O)C2=CC(c3ccccc3)CC(OCCCCO)O2)CC1` (centres undefined) gave Mtb hypoxia rep inactive.
`NNC(=O)c1sccc1OCc1ccc(F)cc1` gave DUSP3 inh 55, FadD28 FP inh inactive, Mtb hypoxia rep inactive and 3CLpro inhibitor inactive.
`COCCNC(=O)c1oc2ccc3c(c2c1C)C(O)CC(C)(C)O3` (centres undefined) gave DUSP3 inh 57, FadD28 FP inh inactive, Mtb BioA inh inactive, Mtb hypoxia rep inactive and 3CLpro inhibitor inactive.
Screening CCC1=Nc2cc(C(=O)NCCCN3CCOCC3)ccc2Sc2ccccc21 returned DUSP3 inh inactive, FadD28 FP inh inactive, Mtb BioA inh inactive, Mtb hypoxia rep inactive and 3CLpro inhibitor inactive.
CCCCNC(=O)OC1CC2CCN3C(=O)CCCC(C1CC)C23 (centres undefined) was read as Mtb hypoxia rep inactive.
For CCOC(=O)N1CCN(Cc2cccs2)CC1 the results were DUSP3 inh inactive, FadD28 FP inh inactive, Mtb BioA inh inactive, Mtb hypoxia rep inactive and 3CLpro inhibitor inactive.
`Cn1c(-c2ccccc2)cc2ccccc21` gave DUSP3 inh inactive, FadD28 FP inh inactive, Mtb BioA inh inactive, Mtb hypoxia rep inactive and 3CLpro inhibitor inactive.
O=C1NN(c2ccc(Cl)c(Cl)c2)C(=O)/C1=C/c1ccc(-c2ccccc2C(=O)O)o1 was read as DUSP3 inh inactive, FadD28 FP inh 13, Mtb BioA inh inactive, Mtb hypoxia rep inactive and 3CLpro inhibitor inactive.
`CC(=NNc1c(Cl)c(Cl)nc(C(=O)O)c1Cl)c1ccc(O)cc1` gave Mtb hypoxia rep inactive.
For CC(=O)Nc1ccc(SCC(C)CN2CCC(C(C)(C)C)CCC2=O)cc1 (centres undefined) the results were Mtb hypoxia rep inactive.
CCc1ccc(-c2nc(-c3ccncc3)no2)cc1 was read as DUSP3 inh 57.1, FadD28 FP inh inactive, Mtb BioA inh inactive and 3CLpro inhibitor inactive.
For COCC(=O)N1CCC(n2nccc2NC(=O)CCOc2ccccc2)CC1 the results were DUSP3 inh 55.5, FadD28 FP inh inactive, Mtb BioA inh inactive, Mtb hypoxia rep inactive and 3CLpro inhibitor inactive.
O=C1C=C(c2ccc(C(=O)O)c(Cl)c2)CC(c2ccc3c(c2)OCO3)C1 (centres undefined) was read as Mtb hypoxia rep inactive.
For COc1cc(NCc2ccccc2O)c2ncccc2c1 the results were DUSP3 inh inactive, FadD28 FP inh 12, Mtb BioA inh inactive, Mtb hypoxia rep inactive and 3CLpro inhibitor inactive.
`Cc1ccccc1OCCC(=O)NNC(=O)c1ccccc1F` gave FadD28 FP inh inactive, Mtb BioA inh inactive and Mtb hypoxia rep 32.6.
CC1CCC(N2CCN(c3ccc([N+](=O)[O-])cc3)CC2)CC1 (centres undefined) was read as DUSP3 inh inactive, FadD28 FP inh inactive, Mtb BioA inh inactive, Mtb hypoxia rep inactive and 3CLpro inhibitor inactive.
`Cc1ccc(S(=O)(=O)NN=Cc2ccc3nccnc3c2)cc1` gave Mtb hypoxia rep inactive.
For CC1=C(C(=O)Nc2cc(C(=O)N(C)Cc3ccccc3)ccc2C)SCCO1 the results were DUSP3 inh 52, FadD28 FP inh inactive, Mtb BioA inh inactive, Mtb hypoxia rep inactive and 3CLpro inhibitor inactive.
S=C(Nc1cccc(Cl)c1)Nc1cccc2cnccc12 was read as DUSP3 inh 50.8, FadD28 FP inh inactive, Mtb hypoxia rep inactive and 3CLpro inhibitor inactive.
Screening Cc1cc(C(=O)N/N=C/c2ccc(-c3cccc(Cl)c3Cl)o2)n[nH]1 returned DUSP3 inh 50.8, FadD28 FP inh inactive, Mtb BioA inh inactive and 3CLpro inhibitor inactive.
Cc1ccc(C(=O)c2c3ccc(C(F)(F)F)cc3[n+]([O-])n2CCCC(N)=O)cc1 was read as FadD28 FP inh inactive, Mtb BioA inh inactive and Mtb hypoxia rep inactive.
Screening O=C(COC(=O)c1ccc(Cl)c(S(=O)(=O)N2CCCCCC2)c1)Nc1ccccc1 returned DUSP3 inh inactive, FadD28 FP inh 62, Mtb hypoxia rep inactive and 3CLpro inhibitor inactive.
For CN1/C(=C\C=C2/SC(=S)N(CC(=O)O)C2=O)C(C)(C)c2ccccc21 the results were DUSP3 inh inactive, FadD28 FP inh inactive, Mtb hypoxia rep 62 and 3CLpro inhibitor inactive.
Screening CC(=O)c1sc(NCc2ccc(C)cc2)nc1C returned DUSP3 inh inactive, FadD28 FP inh inactive, Mtb BioA inh inactive, Mtb hypoxia rep inactive and 3CLpro inhibitor inactive.
Screening O=c1oc2cc(O)c(Cl)cc2c2ccccc12 returned DUSP3 inh inactive, FadD28 FP inh inactive, Mtb BioA inh inactive, Mtb hypoxia rep inactive and 3CLpro inhibitor inactive.
